In PubChem BioAssay AID1159580 (chemical genetic matrix, 2015):
In all, about 5,500 compounds went through this assay and about 2,000 (36%) were called active. Inconclusive results (about 18%) are left out. Cut-off read from the data, not from the text of the source: active = normalized growth mostly below about 0.91 (no sharp cut-off); inconclusive = no clear call, values can overlap the other calls; inactive = mostly above about 0.92. The list shows a part of the results.

Assay: chemical genetic growth profiling, strain panel (AID 1159580);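 note: tested at 20 µM; growth read once vehicle control cultures reached saturation at 30 °C; 1 = growth at the plate median or of vehicle wells; lower values mean less growth of the strain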
Settings: growth OD
[1] = S. cerevisiae deletion strains, locus YAL013W, strain DEP1, hits give low values
[2] = S. cerevisiae deletion strains, locus YBR229C, strain ROT2, hits give low values
[3] = S. cerevisiae deletion strains, locus YDL101C, strain DUN1, hits give low values
[4] = S. cerevisiae deletion strains, locus YDR150W, strain NUM1, hits give low values
[5] = S. cerevisiae deletion strains, locus YEL061C, strain CIN8, hits give low values
[6] = S. cerevisiae deletion strains, locus YGR078C, strain PAC10, hits give low values
[7] = S. cerevisiae deletion strains, locus YGR229C, strain SMI1, hits give low values
[8] = S. cerevisiae deletion strains, locus YHR030C, strain SLT2, hits give low values
[9] = S. cerevisiae deletion strains, locus YHR087W, strain rtc3, hits give low values
[10] = S. cerevisiae deletion strains, locus YJR043C, strain POL32, hits give low values
[11] = S. cerevisiae deletion strains, locus YJR075W, strain HOC1, hits give low values
[12] = S. cerevisiae deletion strains, locus YKL190W, strain CNB1, hits give low values
[13] = S. cerevisiae deletion strains, locus YLR039C, strain RIC1, hits give low values
[14] = S. cerevisiae deletion strains, locus YLR058C, strain SHM2 (second series), hits give low values
[15] = S. cerevisiae deletion strains, locus YLR085C, strain ARP6, hits give low values
[16] = S. cerevisiae deletion strains, locus YLR262C, strain YPT6, hits give low values
[17] = S. cerevisiae deletion strains, locus YML094W, strain GIM5, hits give low values
[18] = S. cerevisiae deletion strains, locus YMR219W, strain ESC1, hits give low values
[19] = S. cerevisiae deletion strains, locus YMR263W, strain SAP30, hits give low values
[20] = S. cerevisiae deletion strains, locus YNL153C, strain GIM3, hits give low values
[21] = S. cerevisiae deletion strains, locus YNL298W, strain CLA4 (second series), hits give low values
[22] = S. cerevisiae deletion strains, locus YNL322C, strain KRE1, hits give low values
[23] = S. cerevisiae deletion strains, locus YNR030W, strain Alg12, hits give low values
[24] = S. cerevisiae deletion strains, locus YOL006C, strain TOP1, hits give low values
[25] = S. cerevisiae deletion strains, locus YPL055C, strain LGE1, hits give low values
[26] = S. cerevisiae deletion strains, locus YPL241C, strain CIN2, hits give low values
[27] = S. cerevisiae deletion strains, locus YPR135W, strain CTF4, hits give low values
[28] = S. cerevisiae strains, strain wild type, hits give low values
[29] = S. cerevisiae deletion strains, locus YMR307W, strain GAS1, hits give low values

Measured: normalized growth

COc1ccccc1N=C1SCC(=O)N1Cc1ccco1
inactive: [1] 0.993 | [2] 0.99 | [3] 0.983 | [4] 0.9 | [5] 0.989 | [6] 0.981 | [7] 1 | [8] 0.956 | [9] 0.989 | [10] 0.977 | [11] 0.978 | [12] 0.997 | [13] 0.989 | [14] 0.99 | [15] 0.968 | [16] 0.998 | [17] 0.972 | [18] 0.989 | [19] 0.987 | [20] 0.987 | [21] 0.997 | [22] 0.985 | [23] 0.998 | [24] 0.951 | [25] 0.969 | [26] 1.01 | [27] 0.939 | [28] 1

S=c1[nH]nc(-c2ccco2)n1-c1ccc2c(c1)OCCO2
inactive: [1] 0.998 | [2] 0.985 | S. cerevisiae deletion strains, locus YCL061C, strain MRC1, hits give low values 0.994 | [3] 0.989 | S. cerevisiae deletion strains, locus YDL134C, strain PPH21, hits give low values 0.991 | [4] 1.02 | [5] 1.02 | [6] 0.979 | [8] 1.05 | [9] 0.983 | [10] 0.987 | [11] 0.985 | [12] 0.989 | [13] 0.972 | [14] 0.98 | [15] 0.994 | [16] 0.991 | [17] 1 | [18] 0.991 | [19] 1.02 | [29] 1.05 | [20] 0.993 | [21] 1.01 | [22] 0.988 | [23] 1.01 | [24] 0.978 | [25] 0.971 | [26] 1 | [27] 1.06 | [28] 0.979

COc1ccc(-n2c(SCc3ccc(Br)cc3)nnc2-c2ccco2)cc1
inactive: [1] 0.972 | [2] 1 | [3] 1 | [4] 0.962 | [5] 1.01 | [6] 0.987 | [7] 0.978 | [8] 0.79 | [9] 0.996 | S. cerevisiae deletion strains, locus YJL187C, strain SWE1, hits give low values 1.01 | [10] 0.98 | [11] 0.969 | [13] 0.803 | [14] 0.989 | [15] 0.947 | [17] 0.993 | [18] 0.993 | [19] 0.989 | [29] 0.893 | [20] 0.996 | [21] 0.917 | [22] 0.984 | [23] 0.966 | [24] 0.889 | [25] 0.976 | [26] 0.986 | [27] 0.844
active: [16] 0.803
